In article PMC7862700, “An all-to-all approach to the identification of sequence-specific readers for epigenetic DNA modifications on cytosine” one finds binding signal data, which are given here for one sequence.

Test in all cases: DAPPL (digital affinity profiling via proximity ligation, sequencing); 10 mM Tris-HCl pH 7.5, 50 mM NaCl, 1 mM DTT, 4% glycerol, room temperature, 30 min; GST-TFs on glutathione beads, 16-mer random dsDNA library, 0.1% formaldehyde crosslink after washing; high values mean tight binding
One assay has as its target T1, FEV (Homo sapiens, UniProt Q99581 1-238).
T1 sequence: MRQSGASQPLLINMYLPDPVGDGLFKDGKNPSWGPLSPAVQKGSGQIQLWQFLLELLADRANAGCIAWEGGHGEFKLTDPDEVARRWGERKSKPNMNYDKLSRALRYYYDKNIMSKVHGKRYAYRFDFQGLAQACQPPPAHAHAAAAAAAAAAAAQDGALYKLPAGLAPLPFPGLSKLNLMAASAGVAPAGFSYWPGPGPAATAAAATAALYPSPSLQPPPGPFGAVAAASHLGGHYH
The note with it: protein: recombinant; tags: N-terminal GST; dsDNA, one strand shown. In a few lines:
(§1)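 Binding signal is each hexamer's read frequency for a factor divided by its frequency in the tag-only sample. The factors were GST-fused human transcription factors from yeast, captured on glutathione beads, DNA-barcoded and pooled with that sample. Pools were incubated with 200 nmole of a random double-stranded 16-mer DNA library in Tris/NaCl/DTT/glycerol buffer at room temperature for 30 min, then washed, crosslinked with 0.1% formaldehyde, proximity-ligated with BsaI/T4 ligase (1 h, 37 °C), PCR-amplified and sequenced on an Illumina NextSeq500.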

Another assay addresses ETV5 (Homo sapiens, UniProt P41161 1-510). The note with it: protein: recombinant; tags: N-terminal GST; dsDNA, one strand shown. In a few lines:
as §1

For the next assay, the target named is HSF1 (Homo sapiens, UniProt Q00613 1-529). The note with it: protein: recombinant; tags: N-terminal GST; chain copies: 3; dsDNA, one strand shown. In a few lines: as §1
Sequence of HSF1 (Q00613 whole entry): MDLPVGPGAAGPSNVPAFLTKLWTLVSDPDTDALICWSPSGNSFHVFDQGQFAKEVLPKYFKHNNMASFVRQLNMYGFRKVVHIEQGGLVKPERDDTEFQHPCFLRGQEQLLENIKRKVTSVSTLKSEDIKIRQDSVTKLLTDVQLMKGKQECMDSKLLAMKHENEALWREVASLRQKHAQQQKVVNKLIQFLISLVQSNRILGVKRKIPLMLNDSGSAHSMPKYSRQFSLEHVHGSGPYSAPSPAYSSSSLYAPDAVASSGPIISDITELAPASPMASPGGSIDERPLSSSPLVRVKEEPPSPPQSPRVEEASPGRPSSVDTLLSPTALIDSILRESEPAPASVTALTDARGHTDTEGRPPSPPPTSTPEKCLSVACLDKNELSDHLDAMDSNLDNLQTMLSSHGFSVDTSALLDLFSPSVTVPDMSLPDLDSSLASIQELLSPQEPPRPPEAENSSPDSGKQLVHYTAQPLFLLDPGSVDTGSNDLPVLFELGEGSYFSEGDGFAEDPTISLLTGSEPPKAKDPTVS
In another assay the target is T2, SPIC (Homo sapiens, UniProt Q8N5J4 1-248).
T2 sequence: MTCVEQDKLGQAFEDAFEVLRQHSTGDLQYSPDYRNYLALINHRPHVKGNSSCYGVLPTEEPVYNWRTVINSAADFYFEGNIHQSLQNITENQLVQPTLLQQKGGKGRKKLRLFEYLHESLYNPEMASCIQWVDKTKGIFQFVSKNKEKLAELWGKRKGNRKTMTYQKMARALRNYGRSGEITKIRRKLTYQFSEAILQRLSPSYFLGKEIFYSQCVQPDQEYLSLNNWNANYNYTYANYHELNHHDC
The settings on record: protein: recombinant; tags: N-terminal GST; dsDNA, one strand shown. In outline: as §1

The target in another assay is ELF4 (Homo sapiens, UniProt Q99607 1-663). The note with it: protein: recombinant; tags: N-terminal GST; dsDNA, one strand shown. In a few lines:
as §1

In a further assay the target is T3, ELK4 (Homo sapiens, UniProt P28324-2 1-405).
T3 sequence: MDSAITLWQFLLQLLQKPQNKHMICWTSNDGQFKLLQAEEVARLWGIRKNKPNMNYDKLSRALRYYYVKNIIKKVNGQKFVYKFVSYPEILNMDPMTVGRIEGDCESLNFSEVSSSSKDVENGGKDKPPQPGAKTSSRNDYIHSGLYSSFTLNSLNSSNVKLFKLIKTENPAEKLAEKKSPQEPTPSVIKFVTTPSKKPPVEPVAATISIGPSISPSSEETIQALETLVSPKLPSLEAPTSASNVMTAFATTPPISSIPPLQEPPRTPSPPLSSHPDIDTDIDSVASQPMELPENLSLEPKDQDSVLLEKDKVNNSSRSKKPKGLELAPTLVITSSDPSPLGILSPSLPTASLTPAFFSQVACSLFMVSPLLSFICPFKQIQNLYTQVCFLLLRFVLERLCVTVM
The note with it: protein: recombinant; tags: N-terminal GST; dsDNA, one strand shown. In outline: as §1

For another assay, the target named is T4, ETV2 (Homo sapiens, UniProt O00321 1-342).
T4 sequence: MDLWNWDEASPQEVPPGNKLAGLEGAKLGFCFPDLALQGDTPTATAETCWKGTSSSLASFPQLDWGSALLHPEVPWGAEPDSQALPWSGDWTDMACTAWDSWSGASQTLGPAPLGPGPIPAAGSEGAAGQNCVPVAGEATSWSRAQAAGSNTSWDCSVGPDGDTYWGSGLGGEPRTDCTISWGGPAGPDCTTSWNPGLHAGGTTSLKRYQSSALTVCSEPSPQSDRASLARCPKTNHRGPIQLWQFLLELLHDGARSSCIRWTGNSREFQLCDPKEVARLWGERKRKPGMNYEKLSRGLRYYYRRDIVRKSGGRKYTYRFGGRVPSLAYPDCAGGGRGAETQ
The settings on record: protein: recombinant; tags: N-terminal GST; dsDNA, one strand shown. In outline:
as §1

Another assay deals with T5, ELF3 (Homo sapiens, UniProt P78545 1-371).
T5 sequence: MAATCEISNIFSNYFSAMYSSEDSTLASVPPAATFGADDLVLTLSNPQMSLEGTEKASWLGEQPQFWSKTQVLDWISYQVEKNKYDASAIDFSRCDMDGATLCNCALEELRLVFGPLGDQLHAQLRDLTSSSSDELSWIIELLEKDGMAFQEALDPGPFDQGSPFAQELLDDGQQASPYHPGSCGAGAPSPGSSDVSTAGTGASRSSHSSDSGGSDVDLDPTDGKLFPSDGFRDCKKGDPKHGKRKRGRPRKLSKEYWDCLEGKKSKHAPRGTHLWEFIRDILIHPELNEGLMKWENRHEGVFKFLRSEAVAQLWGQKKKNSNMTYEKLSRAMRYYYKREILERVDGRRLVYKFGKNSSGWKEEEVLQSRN
The note with it: protein: recombinant; tags: N-terminal GST; dsDNA, one strand shown. In outline:
as §1

The next assay addresses CRX (Homo sapiens, UniProt O43186 1-299). The note with it: protein: recombinant; tags: N-terminal GST; dsDNA, one strand shown. In a few lines: as §1
A further assay deals with ETV1 (Homo sapiens, UniProt P50549 1-477). The settings on record: protein: recombinant; tags: N-terminal GST; dsDNA, one strand shown. In outline:
as §1

For a further assay, the target named is T6, ERF (Homo sapiens, UniProt P50548 1-548).
T6 sequence: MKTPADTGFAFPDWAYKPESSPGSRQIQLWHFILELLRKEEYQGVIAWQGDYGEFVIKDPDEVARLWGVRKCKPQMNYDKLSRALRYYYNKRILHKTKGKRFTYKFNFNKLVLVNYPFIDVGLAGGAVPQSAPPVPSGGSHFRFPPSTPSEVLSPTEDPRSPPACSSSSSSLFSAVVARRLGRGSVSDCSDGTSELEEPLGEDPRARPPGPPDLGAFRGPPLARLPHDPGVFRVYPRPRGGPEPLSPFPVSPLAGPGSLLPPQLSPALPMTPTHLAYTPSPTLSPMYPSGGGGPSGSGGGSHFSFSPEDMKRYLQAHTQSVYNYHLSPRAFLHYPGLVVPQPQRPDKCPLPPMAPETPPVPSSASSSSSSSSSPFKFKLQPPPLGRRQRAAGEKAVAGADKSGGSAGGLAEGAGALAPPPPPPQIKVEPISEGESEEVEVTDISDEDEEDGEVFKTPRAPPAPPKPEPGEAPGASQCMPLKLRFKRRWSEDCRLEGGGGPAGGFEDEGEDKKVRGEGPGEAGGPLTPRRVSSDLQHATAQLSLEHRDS
The note with it: protein: recombinant; tags: N-terminal GST; dsDNA, one strand shown. In outline: as §1

The next assay addresses T7, ETV3L (Homo sapiens, UniProt Q6ZN32 1-361).
T7 sequence: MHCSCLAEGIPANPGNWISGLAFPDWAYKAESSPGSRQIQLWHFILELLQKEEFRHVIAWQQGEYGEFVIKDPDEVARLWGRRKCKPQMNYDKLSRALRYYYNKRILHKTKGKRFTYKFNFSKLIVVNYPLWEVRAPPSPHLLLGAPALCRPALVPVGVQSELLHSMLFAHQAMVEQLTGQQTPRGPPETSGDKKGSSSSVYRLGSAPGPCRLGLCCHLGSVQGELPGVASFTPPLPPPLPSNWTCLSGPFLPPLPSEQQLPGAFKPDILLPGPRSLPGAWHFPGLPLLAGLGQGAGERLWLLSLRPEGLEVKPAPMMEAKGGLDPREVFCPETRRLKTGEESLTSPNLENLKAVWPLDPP
The settings on record: protein: recombinant; tags: N-terminal GST; dsDNA, one strand shown. In outline:
as §1

The target in a further assay is T8, ETS2 (Homo sapiens, UniProt P15036 1-469).
T8 sequence: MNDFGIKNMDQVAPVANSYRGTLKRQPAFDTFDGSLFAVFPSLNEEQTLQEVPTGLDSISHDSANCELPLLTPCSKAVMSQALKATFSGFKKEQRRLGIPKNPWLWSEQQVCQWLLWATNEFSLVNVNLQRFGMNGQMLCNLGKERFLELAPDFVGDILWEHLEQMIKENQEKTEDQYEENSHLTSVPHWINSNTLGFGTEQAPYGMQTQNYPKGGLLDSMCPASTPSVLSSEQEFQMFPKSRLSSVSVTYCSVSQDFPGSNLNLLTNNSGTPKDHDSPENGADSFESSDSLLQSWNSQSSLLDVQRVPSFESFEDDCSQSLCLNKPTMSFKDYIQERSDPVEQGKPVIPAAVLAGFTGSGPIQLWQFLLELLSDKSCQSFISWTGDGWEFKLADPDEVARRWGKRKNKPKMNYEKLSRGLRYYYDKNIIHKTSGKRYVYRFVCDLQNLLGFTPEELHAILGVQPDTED
The settings on record: protein: recombinant; tags: N-terminal GST; dsDNA, one strand shown. In outline:
as §1

A further assay has as its target T9, SPDEF (Homo sapiens, UniProt O95238 1-335).
T9 sequence: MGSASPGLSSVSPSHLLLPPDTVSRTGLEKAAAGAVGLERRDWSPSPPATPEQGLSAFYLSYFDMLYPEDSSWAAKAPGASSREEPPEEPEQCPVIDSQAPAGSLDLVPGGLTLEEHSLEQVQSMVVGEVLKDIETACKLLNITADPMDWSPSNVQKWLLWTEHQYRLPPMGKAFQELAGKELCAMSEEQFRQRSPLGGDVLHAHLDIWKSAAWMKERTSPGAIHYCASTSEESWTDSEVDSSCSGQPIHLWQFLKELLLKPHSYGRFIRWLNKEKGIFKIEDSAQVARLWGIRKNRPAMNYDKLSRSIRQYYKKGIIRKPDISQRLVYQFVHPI
The settings on record: protein: recombinant; tags: N-terminal GST; dsDNA, one strand shown. In outline: as §1

The next assay addresses T10, ETV7 (Homo sapiens, UniProt Q9Y603 1-341).
T10 sequence: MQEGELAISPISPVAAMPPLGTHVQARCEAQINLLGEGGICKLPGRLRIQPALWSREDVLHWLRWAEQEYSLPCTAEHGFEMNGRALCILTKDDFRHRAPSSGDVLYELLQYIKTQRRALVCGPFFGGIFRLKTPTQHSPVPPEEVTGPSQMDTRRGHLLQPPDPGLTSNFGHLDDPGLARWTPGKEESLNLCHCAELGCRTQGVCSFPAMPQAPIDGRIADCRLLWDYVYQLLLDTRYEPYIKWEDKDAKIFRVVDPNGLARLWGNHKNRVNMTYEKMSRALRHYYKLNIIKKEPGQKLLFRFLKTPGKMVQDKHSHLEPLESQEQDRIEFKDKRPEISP
The note with it: protein: recombinant; tags: N-terminal GST; dsDNA, one strand shown. In a few lines: as §1

Another assay concerns the target T11, ELF5 (Homo sapiens, UniProt Q9UKW6-2 1-255).
T11 sequence: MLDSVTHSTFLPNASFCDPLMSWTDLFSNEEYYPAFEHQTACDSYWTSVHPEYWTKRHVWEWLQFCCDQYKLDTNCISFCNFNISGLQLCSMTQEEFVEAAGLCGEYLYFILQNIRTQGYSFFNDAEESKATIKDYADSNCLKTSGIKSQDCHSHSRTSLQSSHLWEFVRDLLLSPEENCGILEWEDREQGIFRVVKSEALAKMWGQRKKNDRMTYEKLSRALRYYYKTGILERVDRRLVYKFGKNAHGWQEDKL
The note with it: protein: recombinant; tags: N-terminal GST; dsDNA, one strand shown. In a few lines: as §1

For the next assay, the target named is T12, ETV3 (Homo sapiens, UniProt P41162-2 1-143).
T12 sequence: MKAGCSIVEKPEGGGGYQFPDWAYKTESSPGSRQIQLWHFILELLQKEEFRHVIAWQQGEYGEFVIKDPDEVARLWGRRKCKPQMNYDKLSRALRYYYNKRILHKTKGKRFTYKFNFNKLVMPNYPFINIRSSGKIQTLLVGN
The settings on record: protein: recombinant; tags: N-terminal GST; dsDNA, one strand shown. In a few lines:
as §1

The target in a further assay is ETV6 (Homo sapiens, UniProt P41212 1-452). The settings on record: protein: recombinant; tags: N-terminal GST; dsDNA, one strand shown. In a few lines:
as §1

Sequence of CRX (O43186 whole entry): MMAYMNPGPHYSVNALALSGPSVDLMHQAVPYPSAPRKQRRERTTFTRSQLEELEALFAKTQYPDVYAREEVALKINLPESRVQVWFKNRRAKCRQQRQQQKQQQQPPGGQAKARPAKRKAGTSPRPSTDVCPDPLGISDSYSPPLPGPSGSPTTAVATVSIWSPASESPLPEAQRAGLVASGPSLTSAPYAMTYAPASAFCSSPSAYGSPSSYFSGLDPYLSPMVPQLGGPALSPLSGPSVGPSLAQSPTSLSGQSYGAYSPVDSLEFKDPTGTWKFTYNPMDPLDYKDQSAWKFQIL
Sequence of ETV6 (P41212 whole entry): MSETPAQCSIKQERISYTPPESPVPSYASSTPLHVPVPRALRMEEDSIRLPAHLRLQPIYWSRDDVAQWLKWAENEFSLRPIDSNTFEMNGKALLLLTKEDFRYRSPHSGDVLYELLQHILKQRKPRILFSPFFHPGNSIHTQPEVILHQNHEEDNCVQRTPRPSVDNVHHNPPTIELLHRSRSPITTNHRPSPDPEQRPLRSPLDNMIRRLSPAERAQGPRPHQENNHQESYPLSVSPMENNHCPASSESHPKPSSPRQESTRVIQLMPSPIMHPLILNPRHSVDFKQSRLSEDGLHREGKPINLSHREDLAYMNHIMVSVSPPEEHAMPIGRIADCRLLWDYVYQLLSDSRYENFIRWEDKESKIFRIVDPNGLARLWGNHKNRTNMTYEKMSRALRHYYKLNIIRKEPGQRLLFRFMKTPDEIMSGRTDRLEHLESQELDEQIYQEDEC
Sequence of ETV5 (P41161 whole entry): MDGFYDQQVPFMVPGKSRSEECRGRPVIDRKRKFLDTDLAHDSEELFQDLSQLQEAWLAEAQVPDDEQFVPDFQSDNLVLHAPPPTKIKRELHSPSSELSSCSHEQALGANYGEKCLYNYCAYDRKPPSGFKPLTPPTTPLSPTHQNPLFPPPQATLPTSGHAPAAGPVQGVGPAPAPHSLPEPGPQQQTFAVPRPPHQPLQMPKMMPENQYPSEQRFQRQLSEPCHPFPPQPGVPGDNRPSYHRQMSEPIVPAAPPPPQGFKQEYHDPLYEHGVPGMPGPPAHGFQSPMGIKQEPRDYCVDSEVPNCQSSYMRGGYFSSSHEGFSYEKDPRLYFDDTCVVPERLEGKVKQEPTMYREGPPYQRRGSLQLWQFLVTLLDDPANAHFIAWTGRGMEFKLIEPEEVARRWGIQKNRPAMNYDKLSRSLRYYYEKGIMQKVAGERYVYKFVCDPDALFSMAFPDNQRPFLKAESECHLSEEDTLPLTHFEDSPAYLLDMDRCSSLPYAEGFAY
Sequence of ELF4 (Q99607 whole entry): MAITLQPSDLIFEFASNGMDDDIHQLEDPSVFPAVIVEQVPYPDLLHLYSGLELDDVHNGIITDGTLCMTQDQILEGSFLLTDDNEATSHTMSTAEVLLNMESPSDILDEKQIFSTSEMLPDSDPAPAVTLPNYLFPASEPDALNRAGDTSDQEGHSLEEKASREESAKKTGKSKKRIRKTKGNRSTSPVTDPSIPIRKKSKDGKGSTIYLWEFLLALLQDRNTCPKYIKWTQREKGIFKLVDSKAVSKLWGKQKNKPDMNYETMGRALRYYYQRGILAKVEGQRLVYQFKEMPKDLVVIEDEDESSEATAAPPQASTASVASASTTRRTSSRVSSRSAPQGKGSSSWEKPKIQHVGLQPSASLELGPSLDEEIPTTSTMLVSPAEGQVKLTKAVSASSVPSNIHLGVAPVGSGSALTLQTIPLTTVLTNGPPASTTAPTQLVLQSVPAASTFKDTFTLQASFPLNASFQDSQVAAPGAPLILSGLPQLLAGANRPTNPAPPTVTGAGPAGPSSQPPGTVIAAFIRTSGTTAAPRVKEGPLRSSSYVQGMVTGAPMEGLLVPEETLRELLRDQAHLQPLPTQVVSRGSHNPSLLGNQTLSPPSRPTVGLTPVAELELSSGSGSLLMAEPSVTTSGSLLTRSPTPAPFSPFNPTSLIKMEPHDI
Sequence of ETV1 (P50549 whole entry): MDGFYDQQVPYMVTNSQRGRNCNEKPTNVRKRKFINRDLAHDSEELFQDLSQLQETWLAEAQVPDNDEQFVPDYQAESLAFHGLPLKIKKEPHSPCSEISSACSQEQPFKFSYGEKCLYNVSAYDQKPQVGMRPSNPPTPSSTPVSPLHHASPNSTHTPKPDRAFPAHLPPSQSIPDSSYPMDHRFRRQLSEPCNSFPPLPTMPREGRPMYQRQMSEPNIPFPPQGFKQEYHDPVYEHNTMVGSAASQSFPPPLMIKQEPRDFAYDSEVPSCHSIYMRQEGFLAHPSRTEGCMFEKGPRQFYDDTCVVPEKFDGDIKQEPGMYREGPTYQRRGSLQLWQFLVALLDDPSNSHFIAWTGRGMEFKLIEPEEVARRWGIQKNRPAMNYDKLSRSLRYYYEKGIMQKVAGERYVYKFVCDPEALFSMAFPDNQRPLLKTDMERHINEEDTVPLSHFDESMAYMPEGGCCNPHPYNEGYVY

Take AACCTT: the binding signal in the assay with FEV was 1.24 fold enrichment (6-mer frequency, TF over GST control); with ETV5 it was 1.3 fold enrichment (6-mer frequency, TF over GST control); with HSF1, 1.66 fold enrichment (6-mer frequency, TF over GST control); with SPIC, 1.17 fold enrichment (6-mer frequency, TF over GST control); with ELF4 it was 1.27 fold enrichment (6-mer frequency, TF over GST control); in the assay with ELK4, 1.36 fold enrichment (6-mer frequency, TF over GST control). In addition, the binding signal is 1.13 fold enrichment (6-mer frequency, TF over GST control) in the assay with ETV2; 1.23 fold enrichment (6-mer frequency, TF over GST control) in the assay with ELF3; 1.39 fold enrichment (6-mer frequency, TF over GST control) in the assay with CRX; 1.29 fold enrichment (6-mer frequency, TF over GST control) with ETV1; 1.39 fold enrichment (6-mer frequency, TF over GST control) with ERF; 1.27 fold enrichment (6-mer frequency, TF over GST control) with ETV3L. The binding signal with ETS2 was 1.38 fold enrichment (6-mer frequency, TF over GST control); in the assay with SPDEF, 1.29 fold enrichment (6-mer frequency, TF over GST control); with ETV7, 1.29 fold enrichment (6-mer frequency, TF over GST control); in the assay with ELF5, 1.33 fold enrichment (6-mer frequency, TF over GST control); with ETV3 it was 1.28 fold enrichment (6-mer frequency, TF over GST control); in the assay with ETV6, 1.27 fold enrichment (6-mer frequency, TF over GST control).
